Laboratory results taken from the supplement of paper PMC10849652.
The full data set covers some 7,900 targets. This sample favours those with a hit. About 0.6% of all pairs of compound and target were hits. Unmarked numbers belong to inactive results.

Columns and labels:
Assay in all cases: log2 fold change, soluble protein after heating vs DMSO (PISA); higher = thermal stabilisation; K562 cells, 10 uM, 30 min; active = over 0.2 and 3.5 SD of the protein, either way, in both replicates (recomputed)
[1] = compound: Cc1ccc(NC(=O)c2ccc(CN3CC[C@H](N(C)C)C3)c(C(F)(F)F)c2)cc1Nc1nccc(-c2cncnc2)n1 [bafetinib]
Method in brief: (§1)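 Thermal stability values are relative to control samples and come from duplicates. They are expressed as log2 fold changes. For measurement, K562 cells (2×10^6 cells/mL) received 10 μM compound for 30 min, and aliquots were heated for 3 min over 48°C-58°C, pooled, and extracted at 4°C in PBS with 0.5% NP-40. Soluble protein, the supernatant after 21,000xg for 90 min, was quantified by TMTpro 16plex LC-MS/MS with equalised channel sums.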

[2] = compound: Cc1cccc(CC(=O)N2CCc3c2ccc(-c2cn(C)c4ncnc(N)c24)c3F)n1
Method in brief: as §1

[3] = compound: Cc1cn(-c2cc(NC(=O)c3ccc(C)c(Nc4nccc(-c5cccnc5)n4)c3)cc(C(F)(F)F)c2)cn1 [nilotinib]
Method in brief: as §1

[4] = compound: Cc1nc(Nc2n[nH]c3c2CN(C(=O)N[C@H](CN(C)C)c2ccccc2)C3(C)C)c2sccc2n1
Method in brief: as §1

[5] = compound: Cc1nc(Nc2ncc(C(=O)Nc3c(C)cccc3Cl)s2)cc(N2CCN(CCO)CC2)n1 [dasatinib]
Method in brief: as §1

[6] = compound: Cc1ncc(-c2ccnc(Nc3ccc(S(C)(=O)=O)cc3)n2)n1C(C)C
Method in brief: as §1

[7] = compound: Cn1cc(-c2ccc3c(c2)CCN3C(=O)Cc2cccc(C(F)(F)F)c2)c2c(N)ncnc21
Method in brief: as §1

[8] = compound: Cn1cc(-c2ccc3nnc(C(F)(F)c4ccc5ncccc5c4)n3n2)cn1
Method in brief: as §1

[9] = compound: Cn1cncc1[C@@](N)(c1ccc(Cl)cc1)c1ccc2c(c1)c(-c1cccc(Cl)c1)cc(=O)n2C [tipifarnib]
Method in brief: as §1

[10] = compound: FC(F)(F)c1ccc(/C=C/c2nc(COc3ccc(CCCCn4ccnn4)cc3)co2)cc1 [mubritinib]
Method in brief: as §1

[11] = compound: NC(=O)Nc1cc(-c2cccc(F)c2)sc1C(=O)N[C@H]1CCCNC1
Method in brief: as §1

[12] = compound: NC(=O)c1cnc(N[C@@H]2CCCC[C@@H]2N)nc1Nc1cccc(-n2nccn2)c1
Method in brief: as §1

[13] = compound: NC1(c2ccc(-c3nc4ccn5c(=O)[nH]nc5c4cc3-c3ccccc3)cc2)CCC1
Method in brief: as §1

[14] = compound: NCC(=O)Nc1ccc(-n2nc(C(F)(F)F)cc2-c2ccc3c(ccc4ccccc43)c2)cc1
Method in brief: as §1

[15] = compound: Nc1ccccc1NC(=O)c1ccc(CNC(=O)OCc2cccnc2)cc1 [entinostat]
Method in brief: as §1

[16] = compound: O=C(CCCCCCC(=O)Nc1ccccc1)NO [vorinostat]
Method in brief: as §1

[17] = compound: O=C(CCCCCCNC(=O)c1cnc(N(c2ccccc2)c2ccccc2Cl)nc1)NO [citarinostat]
Method in brief: as §1

[18] = compound: O=C(O)c1ccc2c(c1)nc(Nc1cccc(Cl)c1)c1ccncc12 [silmitasertib]
Method in brief: as §1

[19] = compound: O=C1NC(=O)C(c2cnc3ccccn23)=C1c1cn2c3c(cc(F)cc13)CN(C(=O)N1CCCCC1)CC2
Method in brief: as §1

[20] = compound: c1cc(OCCN2CCCCC2)cc(-c2n[nH]c3ccc(-c4nnc[nH]4)cc23)c1
Method in brief: as §1

UniProt Q13795, sequence (Q13795 whole entry, looked up): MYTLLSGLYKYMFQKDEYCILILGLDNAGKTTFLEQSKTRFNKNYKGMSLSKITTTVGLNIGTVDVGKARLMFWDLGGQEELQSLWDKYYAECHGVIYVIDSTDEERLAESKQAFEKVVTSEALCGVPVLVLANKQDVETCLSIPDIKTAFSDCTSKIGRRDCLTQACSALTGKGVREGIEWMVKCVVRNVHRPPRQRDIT
UniProt O14981, sequence (O14981 whole entry, looked up): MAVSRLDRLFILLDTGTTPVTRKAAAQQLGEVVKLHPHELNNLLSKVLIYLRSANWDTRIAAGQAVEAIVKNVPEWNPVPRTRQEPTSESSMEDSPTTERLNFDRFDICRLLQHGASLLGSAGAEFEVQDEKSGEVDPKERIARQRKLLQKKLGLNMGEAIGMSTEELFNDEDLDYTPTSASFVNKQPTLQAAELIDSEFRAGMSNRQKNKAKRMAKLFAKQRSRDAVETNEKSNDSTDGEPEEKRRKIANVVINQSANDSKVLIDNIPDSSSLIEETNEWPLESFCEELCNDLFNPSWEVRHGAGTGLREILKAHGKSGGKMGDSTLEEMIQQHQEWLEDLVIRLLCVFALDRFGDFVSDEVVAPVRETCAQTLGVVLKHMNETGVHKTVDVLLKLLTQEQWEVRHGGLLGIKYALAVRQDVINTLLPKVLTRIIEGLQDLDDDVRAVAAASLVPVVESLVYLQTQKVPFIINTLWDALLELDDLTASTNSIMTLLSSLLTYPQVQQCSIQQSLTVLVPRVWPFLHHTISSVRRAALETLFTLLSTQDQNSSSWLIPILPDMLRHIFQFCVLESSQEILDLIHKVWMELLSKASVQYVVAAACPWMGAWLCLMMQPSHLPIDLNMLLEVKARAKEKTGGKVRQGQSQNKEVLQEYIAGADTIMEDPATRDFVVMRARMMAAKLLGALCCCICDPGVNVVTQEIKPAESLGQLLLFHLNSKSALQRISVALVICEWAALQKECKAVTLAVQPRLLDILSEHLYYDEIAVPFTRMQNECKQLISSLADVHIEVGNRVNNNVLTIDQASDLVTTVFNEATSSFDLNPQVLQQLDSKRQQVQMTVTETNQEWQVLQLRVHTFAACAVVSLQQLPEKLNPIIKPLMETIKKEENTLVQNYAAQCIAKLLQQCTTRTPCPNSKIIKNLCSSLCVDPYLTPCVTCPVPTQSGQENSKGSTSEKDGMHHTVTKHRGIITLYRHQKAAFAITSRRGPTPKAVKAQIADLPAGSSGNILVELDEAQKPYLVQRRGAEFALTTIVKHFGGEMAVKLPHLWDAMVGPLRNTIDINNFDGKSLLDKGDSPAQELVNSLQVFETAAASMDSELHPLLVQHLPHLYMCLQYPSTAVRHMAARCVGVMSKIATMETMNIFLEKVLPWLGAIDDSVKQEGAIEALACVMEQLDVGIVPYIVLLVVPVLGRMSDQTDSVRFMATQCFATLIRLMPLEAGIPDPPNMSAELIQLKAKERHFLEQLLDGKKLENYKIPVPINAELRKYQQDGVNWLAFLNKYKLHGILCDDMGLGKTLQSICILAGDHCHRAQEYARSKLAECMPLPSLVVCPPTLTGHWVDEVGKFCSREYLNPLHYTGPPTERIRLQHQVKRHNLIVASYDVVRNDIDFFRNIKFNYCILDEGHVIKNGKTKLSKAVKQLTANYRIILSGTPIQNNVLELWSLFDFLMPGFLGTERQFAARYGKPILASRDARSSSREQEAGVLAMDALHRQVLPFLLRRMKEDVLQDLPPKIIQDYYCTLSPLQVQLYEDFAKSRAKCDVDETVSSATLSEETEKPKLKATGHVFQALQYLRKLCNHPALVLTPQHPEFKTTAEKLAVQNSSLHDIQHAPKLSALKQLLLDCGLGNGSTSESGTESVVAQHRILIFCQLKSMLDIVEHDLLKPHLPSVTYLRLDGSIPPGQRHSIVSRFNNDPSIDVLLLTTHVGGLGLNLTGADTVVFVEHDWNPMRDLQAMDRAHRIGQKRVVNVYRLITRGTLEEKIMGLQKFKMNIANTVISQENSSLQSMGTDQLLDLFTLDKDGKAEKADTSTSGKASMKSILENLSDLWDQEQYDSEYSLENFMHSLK
UniProt Q96GS6, sequence (Q96GS6 whole entry, looked up): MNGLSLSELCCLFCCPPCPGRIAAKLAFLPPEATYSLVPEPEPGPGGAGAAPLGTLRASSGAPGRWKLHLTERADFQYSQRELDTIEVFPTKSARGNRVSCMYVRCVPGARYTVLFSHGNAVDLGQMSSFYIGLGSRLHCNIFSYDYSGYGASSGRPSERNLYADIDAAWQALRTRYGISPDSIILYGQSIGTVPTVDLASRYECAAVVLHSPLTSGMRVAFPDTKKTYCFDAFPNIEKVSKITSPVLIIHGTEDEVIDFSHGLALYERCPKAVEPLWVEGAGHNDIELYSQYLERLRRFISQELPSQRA
UniProt Q66PJ3, sequence (Q66PJ3 whole entry, looked up): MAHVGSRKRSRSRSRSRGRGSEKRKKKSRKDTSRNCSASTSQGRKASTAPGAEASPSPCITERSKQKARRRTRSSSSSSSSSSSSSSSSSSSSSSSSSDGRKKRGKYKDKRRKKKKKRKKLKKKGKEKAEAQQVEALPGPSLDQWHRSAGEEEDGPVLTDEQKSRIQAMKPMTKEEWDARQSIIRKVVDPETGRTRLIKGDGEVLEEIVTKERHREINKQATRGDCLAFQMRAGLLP
UniProt P53680, sequence (P53680 whole entry, looked up): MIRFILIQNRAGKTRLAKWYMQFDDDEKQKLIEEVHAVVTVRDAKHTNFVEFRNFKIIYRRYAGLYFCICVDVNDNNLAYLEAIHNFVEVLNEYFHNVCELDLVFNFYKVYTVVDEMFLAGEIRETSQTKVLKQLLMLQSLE
UniProt P21283, sequence (P21283 whole entry, looked up): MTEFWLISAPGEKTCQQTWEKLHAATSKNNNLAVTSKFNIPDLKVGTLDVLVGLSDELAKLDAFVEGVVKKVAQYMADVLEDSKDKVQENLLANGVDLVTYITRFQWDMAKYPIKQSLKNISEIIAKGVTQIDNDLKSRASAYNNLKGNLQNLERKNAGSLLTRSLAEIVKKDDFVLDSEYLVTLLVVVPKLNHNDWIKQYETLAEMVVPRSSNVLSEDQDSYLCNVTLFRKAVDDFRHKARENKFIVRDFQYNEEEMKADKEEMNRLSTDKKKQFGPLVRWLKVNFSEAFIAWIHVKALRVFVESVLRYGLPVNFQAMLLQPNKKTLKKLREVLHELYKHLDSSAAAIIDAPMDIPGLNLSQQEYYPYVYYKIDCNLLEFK
UniProt Q9P287, sequence (Q9P287 whole entry, looked up): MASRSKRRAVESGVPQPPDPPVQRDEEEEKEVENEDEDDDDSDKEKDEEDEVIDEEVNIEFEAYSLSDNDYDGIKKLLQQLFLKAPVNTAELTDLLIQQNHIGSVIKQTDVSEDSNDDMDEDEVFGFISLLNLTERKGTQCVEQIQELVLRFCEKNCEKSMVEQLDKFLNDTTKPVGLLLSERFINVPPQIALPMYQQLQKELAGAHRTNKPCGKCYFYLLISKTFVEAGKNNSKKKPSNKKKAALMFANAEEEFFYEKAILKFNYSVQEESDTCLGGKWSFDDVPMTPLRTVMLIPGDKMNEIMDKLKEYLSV
UniProt P63010, sequence (P63010 whole entry, looked up): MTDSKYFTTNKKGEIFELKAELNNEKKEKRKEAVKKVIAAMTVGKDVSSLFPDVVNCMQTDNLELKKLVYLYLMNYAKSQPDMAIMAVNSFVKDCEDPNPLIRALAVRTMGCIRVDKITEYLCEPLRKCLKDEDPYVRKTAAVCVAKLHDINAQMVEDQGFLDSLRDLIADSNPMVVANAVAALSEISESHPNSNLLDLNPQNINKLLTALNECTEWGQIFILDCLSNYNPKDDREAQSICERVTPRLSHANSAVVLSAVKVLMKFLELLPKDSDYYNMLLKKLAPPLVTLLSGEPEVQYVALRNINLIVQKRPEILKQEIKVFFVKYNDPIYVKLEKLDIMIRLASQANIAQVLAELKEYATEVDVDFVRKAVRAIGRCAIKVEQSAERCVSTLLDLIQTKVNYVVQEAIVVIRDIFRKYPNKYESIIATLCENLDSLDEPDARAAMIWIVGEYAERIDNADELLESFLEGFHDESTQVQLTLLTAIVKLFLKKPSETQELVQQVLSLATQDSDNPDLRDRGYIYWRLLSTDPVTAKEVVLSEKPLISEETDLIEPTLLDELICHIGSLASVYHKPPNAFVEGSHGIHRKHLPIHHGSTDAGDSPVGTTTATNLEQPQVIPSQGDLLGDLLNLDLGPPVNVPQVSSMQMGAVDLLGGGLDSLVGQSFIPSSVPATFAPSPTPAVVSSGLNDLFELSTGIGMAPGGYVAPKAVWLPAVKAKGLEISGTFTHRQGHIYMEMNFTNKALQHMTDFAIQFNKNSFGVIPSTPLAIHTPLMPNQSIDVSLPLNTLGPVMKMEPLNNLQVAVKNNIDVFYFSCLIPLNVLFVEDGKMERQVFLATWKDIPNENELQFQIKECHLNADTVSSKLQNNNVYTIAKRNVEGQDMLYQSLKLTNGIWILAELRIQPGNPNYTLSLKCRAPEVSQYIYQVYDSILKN
UniProt Q9BTT0, sequence (Q9BTT0 whole entry, looked up): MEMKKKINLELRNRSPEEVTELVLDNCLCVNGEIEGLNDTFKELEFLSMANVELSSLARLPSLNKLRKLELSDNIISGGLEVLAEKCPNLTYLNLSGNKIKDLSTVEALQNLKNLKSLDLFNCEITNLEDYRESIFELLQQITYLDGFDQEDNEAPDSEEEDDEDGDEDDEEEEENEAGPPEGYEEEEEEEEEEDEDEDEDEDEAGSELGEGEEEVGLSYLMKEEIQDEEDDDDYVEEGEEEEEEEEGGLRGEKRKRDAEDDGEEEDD
UniProt Q8WUW1, sequence (Q8WUW1 whole entry, looked up): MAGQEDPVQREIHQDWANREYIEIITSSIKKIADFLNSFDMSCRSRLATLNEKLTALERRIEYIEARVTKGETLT
UniProt Q6QNY0, sequence (Q6QNY0 whole entry, looked up): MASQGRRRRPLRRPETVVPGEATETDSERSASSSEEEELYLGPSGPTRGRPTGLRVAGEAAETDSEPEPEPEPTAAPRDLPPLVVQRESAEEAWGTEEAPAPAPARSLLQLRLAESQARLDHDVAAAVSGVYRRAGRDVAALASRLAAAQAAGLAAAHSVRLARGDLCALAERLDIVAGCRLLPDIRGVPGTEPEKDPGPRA

Row | Target | log2 fold change [1] | log2 fold change [2] | log2 fold change [3] | log2 fold change [4] | log2 fold change [5] | log2 fold change [6] | log2 fold change [7] | log2 fold change [8] | log2 fold change [9] | log2 fold change [10] | log2 fold change [11] | log2 fold change [12] | log2 fold change [13] | log2 fold change [14] | log2 fold change [15] | log2 fold change [16] | log2 fold change [17] | log2 fold change [18] | log2 fold change [19] | log2 fold change [20]
1 | BTAF1 (UniProt O14981) | -0.158 | 0.025 | -0.004 | -0.059 | -0.131 | 0.035 | 0.04 | -0.003 | -0.034 | -0.022 | -0.024 | -0.012 | -0.152 | -0.104 | 0.012 | 0.037 | 0.038 | 0.036 | -0.062 | 0.079
2 | ABHD17A isoform 2 (UniProt Q96GS6) | -0.051 | 0.044 | -0.054 | 0.047 | -0.023 | 0.018 | 0.028 | 0.068 | -0.042 | 0.061 | 0.036 | -0.119 | -0.049 | -0.078 | -0.104 | -0.04 | 0.036 | -0.02 | 0.01 | 0.051
3 | B4GALNT1 (UniProt Q00973) | 0.141 | -0.042 | 0.083 | 0.012 | 0.076 | -0.125 | -0.128 | 0.036 | 0.025 | 0.015 | -0.001 | -0.062 | -0.093 | 0.092 | 0.02 | 0.003 | 0.538 (active) | 0.062 | -0.095 | 0.064
4 | AP2B1 isoform 2 (UniProt P63010) | 0.024 | -0.01 | -0.019 | 0.019 | 0.035 | -0.032 | -0.029 | 0.004 | -0.014 | -0.01 | -0.225 (active) | 0.01 | 0.037 | 0.002 | 0 | 0.01 | 0.019 | 0.02 | -0.202 | -0.182
5 | AP2S1 (UniProt P53680) | 0.023 | -0.01 | -0.019 | -0.009 | -0.011 | -0.082 | -0.057 | 0.004 | -0.04 | -0.001 | -0.386 (active) | 0.102 | -0.009 | -0.039 | -0.066 | 0.108 | -0.077 | 0.011 | -0.314 (active) | -0.217
6 | BRK1 isoform 2 (UniProt Q8WUW1) | -0.043 | 0.007 | 0.02 | -0.051 | 0.054 | -0.051 | 0.047 | 0.186 | -0.049 | 0.002 | -0.071 | 0.033 | -0.019 | 0.065 | 0.079 | -0.06 | 0.031 | -0.063 | -0.16 | -0.078
7 | ATP6V1C1 (UniProt P21283) | -0.083 | 0.063 | -0.137 | -0.191 | -0.045 | 0.115 | -0.083 | -0.105 | 0.03 | 0.083 | -0.015 | -0.135 | -0.173 | -0.09 | 0.062 | 0.039 | 0.008 | 0.03 | 0.025 | -0.103
8 | ANP32E (UniProt Q9BTT0) | 0.04 | 0.146 | -0.061 | -0.123 | 0.053 | -0.104 | 0.013 | 0.027 | 0.001 | -0.047 | 0.029 | -0.043 | 0.014 | 0.063 | 0.016 | 0.01 | 0.116 | 0.083 | -0.233 | -0.036
9 | BLOC1S3 (UniProt Q6QNY0) | -0.02 | 0.006 | -0.067 | 0.031 | -0.051 | -0.022 | 0.017 | 0.078 | -0.103 | -0.027 | 0.057 | 0 | -0.014 | -0.023 | -0.06 | 0.039 | -0.018 | 0.006 | -0.013 | -0.014
10 | ARL6IP4 (UniProt Q66PJ3) | -0.042 | 0.002 | -0.012 | -0.459 (active) | 0.016 | 0.013 | 0.112 | -0.038 | 0.019 | 0.023 | -0.035 | 0.221 | 0.025 | 0.013 | -0.04 | -0.011 | 0.04 | -0.017 | -0.007 | -0.017
11 | ADD1 isoform 3 (UniProt P35611) | -0.018 | 0.068 | 0.014 | -0.02 | 0.041 | -0.093 | 0.009 | 0.014 | 0.015 | 0.033 | 0.03 | -0.016 | 0.034 | -0.02 | -0.071 | 0.01 | 0.034 | -0.01 | -0.06 | 0.01
12 | ARFRP1 (UniProt Q13795) | 0.025 | 0.327 (active) | -0.061 | -0.014 | -0.017 | 0.112 | 0.11 | -0.003 | -0.069 | -0.019 | 0.167 | 0.108 | -0.173 | 0.067 | 0.117 | 0.054 | 0.025 | 0.013 | -0.085 | 0.074
13 | ANAPC2 (UniProt Q9UJX6) | -0.048 | 0.024 | -0.004 | -0.053 | -0.04 | 0.003 | -0.005 | -0.036 | -0.005 | 0.049 | 0.079 | -0.025 | -0.063 | -0.023 | 0.02 | 0.074 | 0.124 | 0.087 | 0.027 | -0.049
14 | APPL1 (UniProt Q9UKG1) | -0.013 | -0.092 | -0.046 | 0.161 | -0.003 | 0.002 | 0.03 | -0.001 | -0.051 | -0.029 | -0.032 | -0.012 | -0.023 | -0.043 | -0.053 | 0.009 | 0.04 | 0.022 | -0.046 | 0.07
15 | BRAP (UniProt Q7Z569) | 0.026 | 0.017 | -0.087 | -0.186 | -0.097 | -0.116 | -0.067 | -0.066 | -0.04 | 0.056 | 0.056 | -0.063 | -0.113 | -0.015 | 0.003 | 0.069 | 0.037 | 0.073 | 0.124 | 0.064
16 | BCCIP isoform 2 (UniProt Q9P287) | 0.014 | 0.021 | -0.046 | -0.029 | -0.071 | 0.017 | -0.064 | -0.007 | -0.015 | -0.023 | 0 | -0.001 | -0.096 | -0.011 | 0.027 | 0.033 | 0.021 | 0.096 | -0.029 | -0.031
